For this experiment, the target named is furin, P09958. Description: furin cleavage Z-score vs untreated control; higher = more cleavage, active = 3.5 or more, inactive = 1 or less, 8 variable residues between constant flanks. The method in brief: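 Purified furin cleaved 8-mer peptides that were fused to a cDNA oligonucleotide and held on magnetic beads by their N-terminus. Each 0.01 ml reaction used a 1:10 enzyme:substrate ratio in 50 mM HEPES pH 7.5 with CaCl2 and NaCl and ran 7.5, 15 or 30 min. Released DNA was adapter-tagged by PCR and sequenced, and read counts gave abundance. The cleavage Z-score came from log counts against furin-free reactions, lowess-adjusted and scaled by median absolute deviation.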

Some of the results follow. The hit rate among all sequences tested is not known here.

furin, P09958, sequence (P09958 whole entry, the tested form may be a part): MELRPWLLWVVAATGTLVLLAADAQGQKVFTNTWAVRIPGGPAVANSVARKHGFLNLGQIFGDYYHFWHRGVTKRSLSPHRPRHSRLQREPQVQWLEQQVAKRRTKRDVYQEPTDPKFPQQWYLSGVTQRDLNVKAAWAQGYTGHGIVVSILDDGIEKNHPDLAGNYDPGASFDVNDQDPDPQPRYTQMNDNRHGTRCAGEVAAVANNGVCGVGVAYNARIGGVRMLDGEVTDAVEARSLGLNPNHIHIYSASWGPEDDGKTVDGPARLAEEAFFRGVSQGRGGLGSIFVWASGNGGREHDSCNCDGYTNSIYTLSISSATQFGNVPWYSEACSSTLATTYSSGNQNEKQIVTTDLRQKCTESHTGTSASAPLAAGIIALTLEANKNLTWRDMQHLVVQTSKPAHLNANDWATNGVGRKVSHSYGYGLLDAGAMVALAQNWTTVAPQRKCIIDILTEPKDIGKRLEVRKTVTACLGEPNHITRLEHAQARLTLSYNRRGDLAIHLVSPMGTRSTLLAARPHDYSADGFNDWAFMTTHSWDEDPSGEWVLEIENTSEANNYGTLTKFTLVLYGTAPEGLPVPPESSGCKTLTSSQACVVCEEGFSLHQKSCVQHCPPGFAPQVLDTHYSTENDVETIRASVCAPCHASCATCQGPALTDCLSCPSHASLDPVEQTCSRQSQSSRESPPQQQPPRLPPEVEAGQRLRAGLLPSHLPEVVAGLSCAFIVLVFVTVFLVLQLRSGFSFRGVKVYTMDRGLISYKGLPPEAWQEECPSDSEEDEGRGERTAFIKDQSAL

On to CAETPCSAHLAGNASASA [HC2472], for which the “furin cleavage Z-score” value (7.5 min) is -0.0785 (inactive), the “furin cleavage Z-score” value (15 min) is -0.846 (inactive) and the “furin cleavage Z-score” value (30 min) was -1.94 (inactive).

On to CAVCSCLWMMAGNASASA [HC526], for which the “furin cleavage Z-score” value is -0.293 (inactive) (7.5 min), -0.986 (inactive) (15 min) and -0.164 (inactive) (30 min).

With CARHRRALDTAGNASASA [FS-2943], the “furin cleavage Z-score” value was 5.7 (active) (7.5 min), 5.62 (active) (15 min) and 5.06 (active) (30 min).

On to CARKKKLVSTAGNASASA [FS-2560], for which the “furin cleavage Z-score” value is, setting by setting: (7.5 min) -1.01 (inactive); (15 min) -1.81 (inactive); (30 min) -1.46 (inactive).

For the sequence CARHRRLLSIAGNASASA [FS-3256], the “furin cleavage Z-score” value (7.5 min) was -0.899 (inactive), the “furin cleavage Z-score” value (15 min) was -0.261 (inactive) and the “furin cleavage Z-score” value (30 min) is -0.784 (inactive).

Consider CARHRRRGSPAGNASASA [FS-2146], for which the “furin cleavage Z-score” value by setting is: (7.5 min) 0.761 (inactive); (15 min) 1.81; (30 min) 1.39.

As for CARHRRYKALAGNASASA [FS-2556], the “furin cleavage Z-score” value (7.5 min) is -0.784 (inactive), the “furin cleavage Z-score” value (15 min) was -0.33 (inactive) and the “furin cleavage Z-score” value (30 min) worked out at 3.08.

Turning to CARHRRGQETAGNASASA [FS-2145], the “furin cleavage Z-score” value was 0.466 (inactive) (7.5 min), 0.563 (inactive) (15 min) and 2.26 (30 min).

Take CARHRRMLTPAGNASASA [FS-2946]: the “furin cleavage Z-score” value runs as follows: (7.5 min) 5.72 (active); (15 min) 9.34 (active); (30 min) 8.35 (active).

For CARKKKTEGTAGNASASA [FS-2423], the “furin cleavage Z-score” value was -1.18 (inactive) (7.5 min), 0.416 (inactive) (15 min) and 0.176 (inactive) (30 min).

Turning to CARHRRVNGTAGNASASA [FS-2492], the “furin cleavage Z-score” value by setting is: (7.5 min) 0.115 (inactive); (15 min) -0.477 (inactive); (30 min) -0.55 (inactive).

For CARHRRSLRLAGNASASA [FS-1717], the “furin cleavage Z-score” value by setting is: (7.5 min) 6.94 (active); (15 min) 6.95 (active); (30 min) 9.37 (active).

For CARKKRNGLTAGNASASA [FS-2155], the “furin cleavage Z-score” value (7.5 min) is 5.12 (active), the “furin cleavage Z-score” value (15 min) was 6.11 (active) and the “furin cleavage Z-score” value (30 min) is 6.82 (active).

Turning to CAMCECSQHLAGNASASA [HC1700], the “furin cleavage Z-score” value runs as follows: (7.5 min) 0.0737 (inactive); (15 min) 0.814 (inactive); (30 min) -2.77 (inactive).

Regarding CACYSIEPLDAGNASASA [HC1596], the “furin cleavage Z-score” value is, setting by setting: (7.5 min) -0.277 (inactive); (15 min) -1.75 (inactive); (30 min) -0.48 (inactive).

For the sequence CAATGNLPGCAGNASASA [HC243], the “furin cleavage Z-score” value is -1.92 (inactive) (7.5 min), -0.777 (inactive) (15 min) and -0.233 (inactive) (30 min).

On to CARNQRIVQLAGNASASA [FS-2435], for which the “furin cleavage Z-score” value by setting is: (7.5 min) -2.13 (inactive); (15 min) 0.536 (inactive); (30 min) 0.203 (inactive).

As for CARKKRALDTAGNASASA [FS-2561], the “furin cleavage Z-score” value (7.5 min) was 9.66 (active), the “furin cleavage Z-score” value (15 min) is 11.1 (active) and the “furin cleavage Z-score” value (30 min) is 10.8 (active).

Turning to CARKKRALDAAGNASASA [FS-2691], the “furin cleavage Z-score” value (7.5 min) was 9.58 (active), the “furin cleavage Z-score” value (15 min) is 11.5 (active) and the “furin cleavage Z-score” value (30 min) is 8.67 (active).

For the sequence CAQRAYALDTAGNASASA [HC563], the “furin cleavage Z-score” value runs as follows: (7.5 min) -1.1 (inactive); (15 min) -1.23 (inactive); (30 min) -0.561 (inactive).

On to CALPGIPFVSAGNASASA [HC1162], for which the “furin cleavage Z-score” value by setting is: (7.5 min) -1.14 (inactive); (15 min) 0.0847 (inactive); (30 min) -1.27 (inactive).

On to CATYQRHYRNAGNASASA [FS-512], for which the “furin cleavage Z-score” value runs as follows: (7.5 min) 1.23; (15 min) 0.916 (inactive); (30 min) 2.99.

Regarding CAQASRTRRNAGNASASA [FS-621], the “furin cleavage Z-score” value (7.5 min) is 11.3 (active), the “furin cleavage Z-score” value (15 min) was 14.2 (active) and the “furin cleavage Z-score” value (30 min) was 10.1 (active).

Regarding CAKKQRSRRNAGNASASA [FS-1219], the “furin cleavage Z-score” value is, setting by setting: (7.5 min) 9.72 (active); (15 min) 9.45 (active); (30 min) 8.79 (active).

For the sequence CATNPKPQKKAGNASASA [HC162], the “furin cleavage Z-score” value by setting is: (7.5 min) -1.19 (inactive); (15 min) -0.825 (inactive); (30 min) -2.33 (inactive).

Consider CASAPCSAHLAGNASASA [HC2483], for which the “furin cleavage Z-score” value by setting is: (7.5 min) -0.101 (inactive); (15 min) 0.964 (inactive); (30 min) 0.332 (inactive).

Regarding CATVATRDGKAGNASASA [HC283], the “furin cleavage Z-score” value is, setting by setting: (7.5 min) -0.692 (inactive); (15 min) -1.6 (inactive); (30 min) -0.623 (inactive).

As to CARQPRKQGGAGNASASA [FS-2445], the “furin cleavage Z-score” value was -0.459 (inactive) (7.5 min), 0.227 (inactive) (15 min) and 0.306 (inactive) (30 min).

As for CARFFRSACSAGNASASA [FS-1820], the “furin cleavage Z-score” value reads like this: (7.5 min) 0.97 (inactive); (15 min) 0.0813 (inactive); (30 min) -0.895 (inactive).

Consider CARFVRSVMSAGNASASA [FS-3248], for which the “furin cleavage Z-score” value was 4.15 (active) (7.5 min), 5.68 (active) (15 min) and 5.23 (active) (30 min).

Take CARFSRTVQDAGNASASA [FS-2668]: the “furin cleavage Z-score” value by setting is: (7.5 min) 2.27; (15 min) 2.81; (30 min) 4.69 (active).

Turning to CARSKRTEQDAGNASASA [FS-2088], the “furin cleavage Z-score” value runs as follows: (7.5 min) -0.228 (inactive); (15 min) 1.41; (30 min) 1.56.

CARMLRSVFSAGNASASA [FS-1831]: the “furin cleavage Z-score” value was -0.826 (inactive) (7.5 min), -0.551 (inactive) (15 min) and 1.65 (30 min).

With CARDERSWFRAGNASASA [FS-2901], the “furin cleavage Z-score” value by setting is: (7.5 min) 0.291 (inactive); (15 min) -0.493 (inactive); (30 min) 0.641 (inactive).

In the case of CARFLRSKTLAGNASASA [FS-2415], the “furin cleavage Z-score” value (7.5 min) is 0.914 (inactive), the “furin cleavage Z-score” value (15 min) worked out at 1.56 and the “furin cleavage Z-score” value (30 min) was 0.306 (inactive).

CARFIRSVMSAGNASASA [FS-3246]: the “furin cleavage Z-score” value reads like this: (7.5 min) 5.54 (active); (15 min) 5.87 (active); (30 min) 8.7 (active).

With CARFLRSVMSAGNASASA [FS-1821], the “furin cleavage Z-score” value was 1.23 (7.5 min), 4.09 (active) (15 min) and 5.69 (active) (30 min).

For the sequence CANFKRSVASAGNASASA [FS-1847], the “furin cleavage Z-score” value is, setting by setting: (7.5 min) 0.0489 (inactive); (15 min) 1.11; (30 min) 0.734 (inactive).

Turning to CADNEVVTSTAGNASASA [HC2301], the “furin cleavage Z-score” value by setting is: (7.5 min) -1.07 (inactive); (15 min) -0.505 (inactive); (30 min) 0.105 (inactive).

Turning to CAQSFQVAHLAGNASASA [HC771], the “furin cleavage Z-score” value reads like this: (7.5 min) 0.912 (inactive); (15 min) 0.131 (inactive); (30 min) 0.722 (inactive).

Consider CAEVVTNTWVAGNASASA [HC158], for which the “furin cleavage Z-score” value (7.5 min) is -1.52 (inactive), the “furin cleavage Z-score” value (15 min) is -0.248 (inactive) and the “furin cleavage Z-score” value (30 min) was -0.0393 (inactive).

In the case of CAFCHSKKKCAGNASASA [HC857], the “furin cleavage Z-score” value is, setting by setting: (7.5 min) -1.27 (inactive); (15 min) -0.504 (inactive); (30 min) -0.238 (inactive).

Take CAALAAYCLSAGNASASA [HC995]: the “furin cleavage Z-score” value was 1.28 (7.5 min), -0.793 (inactive) (15 min) and 0.489 (inactive) (30 min).
